# In the library only some 4.2% were active in any assay of this set; here they are far more common.
# PLK1 PBD inh = qHTS for Inhibitors of PLK1-PDB (polo-like kinase 1 - polo-box domain): Primary Screen. Potency, µM, without a hit: max response, negative = inhibition, hits mostly inhibitors. 2.8% of 360,000 active. Serine/threonine-protein kinase PLK1 (Homo sapiens), P53350. Plk1 PBD binding of FITC phosphopeptide, fluorescence polarization; note: series mostly up to about 57 µM; nearly all actives have a fitted effect of over 65% in size
# 12-LOX inh = Primary qHTS assay for inhibitors of human arachidonate 12S-lipoxygenase (ALOX12): Round 2. Polyunsaturated fatty acid lipoxygenase ALOX12 (Homo sapiens), P18054. purified 12hLO, xylenol orange hydroperoxide absorbance. Potency, µM (series often up to 108 µM), for inactives: at the top dose activity change, negative = inhibition, usual class: inhibitors. 1.1% of 580,000 active. AID 1671190, 2021
# Target sequence (P18054 whole entry, looked up): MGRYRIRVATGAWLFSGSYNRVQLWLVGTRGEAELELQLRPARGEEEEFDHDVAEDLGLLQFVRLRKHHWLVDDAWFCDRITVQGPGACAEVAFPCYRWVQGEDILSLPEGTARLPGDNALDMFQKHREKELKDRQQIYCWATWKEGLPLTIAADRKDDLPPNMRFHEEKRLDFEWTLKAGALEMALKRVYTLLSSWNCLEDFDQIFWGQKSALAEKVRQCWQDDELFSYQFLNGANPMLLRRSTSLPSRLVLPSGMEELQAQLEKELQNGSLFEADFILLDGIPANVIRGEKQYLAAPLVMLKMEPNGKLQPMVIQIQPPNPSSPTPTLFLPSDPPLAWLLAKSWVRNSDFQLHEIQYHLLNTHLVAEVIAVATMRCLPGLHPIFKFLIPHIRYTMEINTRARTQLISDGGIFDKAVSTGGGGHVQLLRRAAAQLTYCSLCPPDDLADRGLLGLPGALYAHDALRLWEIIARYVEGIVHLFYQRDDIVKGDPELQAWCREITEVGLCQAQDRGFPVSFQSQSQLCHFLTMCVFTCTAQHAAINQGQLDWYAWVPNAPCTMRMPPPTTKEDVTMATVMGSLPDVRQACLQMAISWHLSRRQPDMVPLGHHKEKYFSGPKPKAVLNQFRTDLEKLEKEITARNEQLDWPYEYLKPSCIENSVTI
#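 Purified human 12hLO at 150 nM in 25 mM Hepes, 0.01% Triton X-100, pH 7.0, preincubated 15 min at room temperature with compound. Reaction started with 40 uM arachidonic acid, 30 min at room temperature. Hydroperoxide measured by Fe-xylenol orange, 573/405 nm absorbance ratio.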
# VDR inhibitor = Inhibitors of the vitamin D receptor (VDR): qHTS | Vitamin D3 receptor (Homo sapiens), P11473 | 0.93% of 400,000 active | Potency, µM, without a hit: max response, negative = inhibition, most hits filed as inhibitors | VDR-SRC2-3 peptide fluorescence polarization, 2 h | AID 504847, 2011
#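 Two reagent solutions held at 4 deg C in the dark were dispensed, compounds pinned at 23 nl, and the mixture incubated 2 h at room temperature. Read-out: fluorescence polarization of VDR–SRC2-3 peptide binding.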
# Sfp PPTase inh = qHTS Assay for Inhibitors of Bacillus subtilis Sfp phosphopantetheinyl transferase (PPTase). Potency, µM, for the others: largest response in the series, negative = inhibition, most hits filed as inhibitors. Biochemical Sfp PPTase activity, qHTS. AID 1490, 2009. 3.5% of 310,000 active;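 note: the enzyme is Sfp with the accession as filed and its product quenches rhodamine fluorescence; 0% = enzyme reaction without inhibitor and -100% = no enzyme wells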
#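 Compounds were incubated with enzyme (final 15 nM) for 15 min at room temperature before substrate addition started the reaction. Fluorescence at 525 nm excitation, 598 nm emission was recorded immediately and after 30 minutes.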
# An asterisk follows results filed as active; ? = inconclusive; nt = no result given; ! = not active in a repeat; [ ] = dose if it differs, or a comment. Calls come from the whole dose curve; as a rule, active = well fitted curve in the direction sought with a large enough effect; inconclusive = small, poorly fitted or top-dose-only effect, or another doubt; inactive = no such curve, though single readings can be large; an effect the other way counts as inactive or inconclusive. Unless noted, % is set by controls: 0 for no effect and ±100 for the full control effect; potency is the fitted concentration of half-maximal effect.
SMILES,PLK1 PBD inh,12-LOX inh,VDR inhibitor,Sfp PPTase inh
CCOC(=O)C1=C(O)/C(=C/c2ccc(CNC(=O)C(=O)Nc3ccc(C)cc3)o2)N=C1C,-10.9%,?,14.0%,39.8µM*
CCOc1ccc(/C=C/C(=O)Nc2ccc(N3CCOCC3)cc2)cc1,3.36µM*,-2.2%,?,-8.3%
COC(=O)C(Cc1c[nH]c2ccccc12)NC(=O)c1cc(-c2ccc(OC)c(OC)c2)oc1C (centres undefined),-5.8%,?,?,31.6µM*
N#C/C(=C\Nc1ccc2cn[nH]c2c1)c1nc(-c2ccccc2)cs1,-9.5%,-1.1%,0.6%,56.2µM*
CC1=NN(c2nc(-c3ccc(C)cc3)cs2)C(=O)C1N=Nc1ccccc1O (centres undefined),-23.3%,-23.5%,13.5%,?
Cc1ccc(-n2c(SCC(=O)c3c(N)n(C)c(=O)n(C)c3=O)nc3sc4c(c3c2=O)CCCC4)c(C)c1,-1.2%,0.9%,-2.8%,56.2µM*
N#CC1=C(N)SC(N)=C(C#N)C1c1c(Cl)cccc1Cl,?,?,?,7.08µM*
COc1ccc(C(=O)c2ccccc2)c(O)c1O,nt,nt,?,56.2µM*
O=C(c1ccc(S(=O)(=O)NCC2CCCO2)cc1)N1CCN(c2ccccc2F)CC1 (centres undefined),3.0%,-11.3%,-17.1%,20.1%
CCCCCn1nc(C(=O)NC2CCN(C(=O)C3CC3)CC2)c2ccccc2c1=O,nt,0.0%,nt,nt
Cc1ccc(C(=O)NNC(=O)c2csc(N3CCOCC3)n2)o1,-0.9%,-6.3%,-2.0%,nt
COc1ccc(Cn2c(CCC(=O)Nc3ccc(C)cc3)nc3cccnc32)cc1,23.8µM*,?,-16.8%,2.1%
COCCCn1cc(CN2CC(N3CCN(Cc4cccc(C)c4)CC3)CS2(=O)=O)nn1 (centres undefined),-11.1%,11.2µM*,nt,nt
NS(=O)(=O)c1ccc(NC(=S)NC2CC2)cc1,?,-21.3%,-4.2%,10µM*
COc1ccc(OC)c2c1CC(C)(C)n1c(-c3ccccc3)nnc1-2,nt,-5.2%,nt,nt
NC(=S)Nc1nc2ccccc2s1,-12.6%,6.31µM*,-4.7%,50.1µM*
COc1cc2[nH]c3c(Cl)ncnc3c2cc1OC,-3.1%,-5.1%,-6.8%,-9.3%
NC(=S)N/N=C1/CCSc2ccc3ccccc3c21,?,20µM*,-0.3%,6.3%
COC(=O)CCN(C(C)=O)c1ccc(N)cc1,26.7µM*,-8.5%,?,16.2%
Nc1nc(-c2ccc([N+](=O)[O-])cc2)cc(=O)[nH]1,-0.7%,1.8%,-12.6%,nt
COc1ccc(C[C@H]2CN3C(=NC[C@@H]3Cc3ccc(O)cc3)N2CCNC(=O)c2ccc(C)c(Br)c2)cc1,-14.2%,?,4.7%,-19.0%
CCOC(=O)CSc1cc(-c2ccccc2)nc2ncnn12,-6.3%,244.4%,-5.0%,-1.8%
CCc1nc2oc3cc(OC)ccc3c(=O)c2c(=O)n1Cc1ccco1,-18.1%,11.0%,17.2%,35.5µM*
Oc1ccc(Cl)c2cccnc12,4.2%,4.55µM*!,?,27.8%
COc1ccc(OCCOCCOc2ccc(C)cc2[N+](=O)[O-])cc1,-7.7%,-8.2%,?,6.3%
SMILES,PLK1 PBD inh,12-LOX inh,VDR inhibitor,Sfp PPTase inh
O=C(O)CSc1cccc2cccnc12,-20.7%,?,0.1%,56.2µM*
Cc1ccc(C2NC(=O)c3c(sc(C)c3C)N2)c(O)c1 (centres undefined),?,39.8µM*,9.0%,50.1µM*
O=C(O)c1ccc(O)c2ncccc12,nt,1.2%,nt,nt
O/N=C1\CCC\C1=C/c1ccco1,-3.0%,?,0.1%,17.1%
Cc1cccc(NC(=O)CN2C(=O)S/C(=C\c3cc(C)n(C)c3C)C2=O)c1,-4.9%,-24.7%,-10.6%,56.2µM*
CCCn1c(=S)[nH]c2cc(C(=O)N3CCN(c4ccccc4OC)CC3)ccc2c1=O,-9.5%,1.0%,10.2%,-4.3%
NNc1c(F)c(F)c(Br)c(F)c1F,nt,12.6µM*,nt,nt
CCOC(=O)c1cnn(-c2cc(Oc3ccccc3)ncn2)c1N,4.6%,-4.0%,4.8%,23.0%
CC1(C)CC(=O)C2=C(C1)NC(=S)C(C#N)C21CCCCC1 (centres undefined),10.6µM*,7.94µM*,?,11.2µM*
CCc1ccc2oc(-c3ccc(NC(=O)c4cc(OC)c(OC)c(OC)c4)cc3)nc2c1,nt,-8.9%,-0.4%,nt
O=C(CC[C@@H]1CNC(=O)[C@@H]2C[C@H](NC(=O)c3ccccc3)CN12)NCc1ccc(F)cc1,nt,31.6µM*,nt,nt
COc1ccccc1S(=O)(=O)Cc1ccc(C(=O)N2CCN(c3ccccn3)CC2)o1,26.7µM*,nt,?,79.4µM*
CCCc1cc(C(N)=O)c(NC(=O)C2CCCO2)s1 (centres undefined),10.6µM*,?,-27.8%,-80.4%
Cc1cc(C)cc(NC(=S)NCc2ccc3[nH]c4c(c3c2)CCCC4)c1,-9.9%,39.8µM*,-2.9%,3.3%
O=C(O)c1ccccc1N/C=C\[N+](=O)[O-],-5.2%,-8.7%,15.9%,56.2µM*
CSCCOC(=O)COc1ccc(/C=N/NC(=O)c2c(Cl)cnn2C)cc1,4.9%,0.0%,-4.8%,2.6%
CC(C)OC(=O)c1cccc(C(=O)O)n1,2.1%,4.8%,4.7%,50.1µM*
CCCCN=C1NN=C(c2ccc(C)c(C)c2)CS1,10.6µM*,?,?,-25.2%
CCOc1ccc(CNC(=O)Cn2ccc3cc(S(=O)(=O)N4CCCCC4)ccc32)cc1,nt,-19.4%,3.1%,nt
Cc1nc2ccccc2c(C)c1C(=O)c1ccccc1,23.8µM*,-27.3%,-17.4%,13.1%
CN1C(=O)/C(=C\C(=O)c2cccs2)c2ccccc21,16.8µM*,-24.5%,28.2µM*,44.7µM*
CN(CC(=O)NC(=O)NCC(F)(F)F)CC(=O)Nc1ccc(Cl)c(Cl)c1,nt,-1.8%,nt,nt
CCOc1ccccc1N1CC(C(=O)N2CCc3ccccc3C2)CC1=O (centres undefined),3.36µM*,?,?,15.5%
O=C(CSc1nc2ccccc2c(=O)n1CC1CCCO1)NCc1ccc2c(c1)OCO2 (centres undefined),26.7µM*,-10.3%,-19.6%,12.8%
O=C(NNc1nc2cc3c(cc2s1)OCO3)c1ccc(F)cc1,-2.5%,-25.9%,7.5%,28.2µM*
SMILES,PLK1 PBD inh,12-LOX inh,VDR inhibitor,Sfp PPTase inh
Cc1c(S(=O)(=O)N2CCCC(C)C2)c(=O)n(C)c(=O)n1C (centres undefined),-2.0%,14.9%,6.0%,nt
CCc1nc(CN(C)C(=O)C2CCC(=O)N(CCc3cccc(F)c3)C2)no1 (centres undefined),-10.5%,8.5%,-2.6%,9.3%
O=[N+]([O-])c1cc2ccccc2c(O)c1O,5.32µM*,?,nt,nt
Cc1ccc(CCC2CCN(C(=O)c3n[nH]c(=O)c4ccccc34)CC2)cc1,nt,-3.9%,nt,nt
C/C=C(\C)C(=O)N1CC2(CC(c3cccc(NC(=O)CC(c4ccccc4)c4ccccc4)c3)=NO2)C[C@H]1C(N)=O (some centres undefined),nt,nt,nt,-5.5%
Cc1cc(-c2ccccc2)nc(N(C)NC(=O)C2CC2)c1S(C)(=O)=O,-4.0%,-10.0%,8.7%,7.0%

# Screens as filed in PubChem BioAssay.
